Assay outcomes from PubChem BioAssay.
LASV entry inh = blocks Lassa virus binding to or entry into cells. Lassa virus pseudotype entry inhibition, cell reporter. Potency, µM (doses to about 37.9 µM), without a hit: at the highest dose activity change, negative = inhibition, hits mostly inhibitors. 300,000 tested, 1.2% active. AID 540256; calls by dose curve; tested in HEK293 cells; also: nearly all actives have a fitted effect of over 50% in size
HCV inhibitor = inhibitors of hepatitis C virus infection | Huh7.5.1 HCVcc-Cre infection, luciferase reporter, 44 h | Potency, µM (doses to about 41.8 µM), for inactives: at the highest dose activity change, negative = inhibition, most hits filed as inhibitors | 340,000 tested, 3.4% active; active = well fitted inhibition curve with a large enough effect; inconclusive = small, poorly fitted or top-dose-only effect, or another doubt; inactive = no such curve, though single readings can be large or run the other way
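Seed cells (1,000/well) for 4 h; treat with compound and infect with HCVcc-Cre, moi about 0.5. Incubate 44 h, then detect luciferase activity.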
VACV Venus inh = inhibitors of vaccinia virus (Venus reporter). 330,000 tested, 0.46% active. Vaccinia virus Venus reporter expression, fluorescence. Potency, µM (top dose mostly 36.5 µM), for inactives: at the highest dose activity change, negative = inhibition, usual class: inhibitors; calls by dose curve; tested in A549 cells; also: nearly all actives have a fitted effect of over 30% in size
Marburg entry inh = inhibitors of Marburg virus binding or cell entry; Marburg virus pseudotyped entry inhibition, cell reporter; Potency, µM (series often up to 37.8 µM), inactives show at the top dose activity change, negative = inhibition, usual class: inhibitors; 300,000 tested, 1.8% active; calls by dose curve; tested in HEK293 cells
Vaccinia mCherry = inhibitors of vaccinia virus infection (mCherry reporter signal) | Vaccinia virus mCherry reporter infection, fluorescence | AID 720579 | 310,000 tested, 0.63% active | Potency, µM (series often up to 36.5 µM), for the others: top-dose activity change, negative = inhibition, usual class: inhibitors; calls by dose curve; tested in A549 cells; also: nearly all actives have a fitted effect of over 35% in size
FMDV inh = blocks foot and mouth disease virus; FMDV antiviral cell-based qHTS; Potency, µM (highest dose often 57.9 µM), inactives show top-dose activity change, negative = inhibition, actives largely listed as inhibitors; AID 1159524; 410,000 tested, 1.2% active; calls by dose curve; tested in HEK293T cells; also: read-out not given here; nearly all actives have a fitted effect of over 45% in size
Numbers without * were called inactive; i = inactive; ? = inconclusive; · = no result shown; [ ] = another dose, or the depositor's remark. Only some compounds are listed: those with a hit (about 5.3% of all), similar ones and a draw of the others. % is scaled to controls: 0 for no effect and ±100 for the full control effect; potency is read from the fitted curve at half-maximal effect.

SMILES	LASV entry inh	HCV inhibitor	VACV Venus inh	Marburg entry inh	Vaccinia mCherry	FMDV inh
C[C@@H]1C=CCC(=O)N2[C@H](CC(=O)N[C@@H]1c1ccccc1)C[C@@H](C)[C@@H]2c1ccccc1	?	·	·	-24%[14.2 µM]	·	·
COc1ccc(CCN2C(=O)c3[nH]nc(-c4ccccc4O)c3C2c2cccc(OC)c2)cc1 (centres undefined)	?	·	?	13µM*	?	-12%
COc1ccccc1C1CN(Cc2cnn(C)c2C)Cc2ccccc2O1 (centres undefined)	·	·	-1%	·	-18%	-10%
O=C(Nc1ccccc1O)c1c(O)c2c([nH]c1=O)CCCC2	?	14%	?	?	18µM*	-16%
CCOC(=O)/C(=N/Nc1ccccc1)c1csc(Nc2ccccc2)n1	2%	?	?	-7%	?	-16%
CN(Cc1ccccc1)Cc1nc2c(c(=O)n(C)c(=O)n2C)n1Cc1ccc(Cl)cc1	?	14µM*	·	-1%	·	-5%
CCOc1ccc(C(=O)Nc2ccc(S(=O)(=O)N3C[C@@H]4C[C@@H](C3)c3cccc(=O)n3C4)cc2)cc1	·	1µM*	-26%	-5%	?	0%
Oc1ccc([C@@H]2CNCc3sccc32)cc1O	·	·	·	12%	·	·
COc1ccccc1-c1ccc2ncnc(NCCNC(C)=O)c2c1	·	·	·	·	·	-14%
COc1ccc(CCNC(=O)CSc2cn(Cc3cccc(C)c3)c3ccccc23)cc1OC	?	10µM*	?	?	?	0%
COc1cccc(NC(=O)CCc2nnc3n(CC(C)C)c(=O)c4ccccc4n23)c1	·	·	-8%	?	-14%	-10%
COC(=O)N/N=C/c1ccc(-c2cccc(Cl)c2)o1	13%	-21%	-6%	-1%	-16%	30%
C[C@H]1CN([C@@H](C)CO)C(=O)CCCn2cc(nn2)CO[C@@H]1CN(C)S(C)(=O)=O	·	·	-13%	·	-11%	-12%
CC(C)=CCN1C(=O)C2(CC(C)=C[C@@H](C)O2)c2c(Br)cccc21 (some centres undefined)	·	·	·	11%[14.2 µM]	·	·
COCCn1c(C)cc(C(=O)Cn2nc(C(=O)O)c3ccccc3c2=O)c1C	2%	-2%	·	?	·	-15%
COCCNc1nc(CSc2ccccc2)nc2sc(C)c(C)c12	?	25µM*	-23%	-4%	i	0%
Cc1cccc(NC(=O)CSc2nc3c(oc4ccccc43)c(=O)n2-c2ccccc2)c1C	·	·	-7%	?	-10%	-15%
C/C(CCN1CCc2nc(-c3ccccc3)c(-c3ccccc3)cc2C1)=N\OC[C@@H](O)[C@H]1O[C@@H]2OC(C)(C)O[C@@H]2[C@H]1O	·	·	·	26%[14.2 µM]	·	·
CCCn1cnc2c(SCc3ccccc3Cl)nc(N)nc21	11µM*	-4%	-20%	7.1µM*	-17%	6%
CCOc1ccc(S(=O)(=O)N2CCCCC2)cc1NC(=O)CN1C(=O)NC(C)(c2ccc(C)cc2)C1=O (centres undefined)	?	10µM*	?	?	?	0%
Cc1oc(-c2ccc(Cl)cc2)nc1CN1CCCC(C(=O)NCc2ccc(Cl)cc2)C1 (centres undefined)	10%[46.1 µM]	·	-16%	9%[46.1 µM]	-21%	35µM*
CCc1ccc(-c2nc(-c3ccncc3)no2)cc1	?	10%	?	13µM*	·	-73%
Cc1ccc(-c2nsc(SCC(=O)NCC3CCCO3)n2)cc1 (centres undefined)	0%	10µM*	-24%	-14%[46.1 µM]	i	-2%
COc1ccc(CC(N)c2csc(NC(=O)Nc3ccc(F)cc3)n2)cc1 (centres undefined)	·	·	-13%	·	-26%	-33%
COc1ccc(C(=O)/C(C#N)=N/Nc2cccc([N+](=O)[O-])c2)cc1	10µM*	11µM*	·	15µM*	·	?
SMILES	LASV entry inh	HCV inhibitor	VACV Venus inh	Marburg entry inh	Vaccinia mCherry	FMDV inh
CN1C/C(=C/c2ccc(B(O)O)cc2)C(=O)/C(=C/c2ccc(B(O)O)cc2)C1	·	·	·	·	·	28µM*
CC(=O)N1CCCc2cc(S(=O)(=O)N(C)Cc3ccccc3)ccc21	-11%	35µM*	-17%	-5%[46.1 µM]	i	-19%
Cc1ccccc1NC(=O)Cc1nc(COC(=O)c2cc([N+](=O)[O-])ccc2NCCO)cs1	3%	8.9µM*	-15%	?	i	?
O=C(NCCCN1CCCC1)c1ccc(CSCc2cccc(Cl)c2)o1	-4%	10µM*	·	?	·	-13%
CCOC(=O)c1[nH]c2c(c1Cc1ccccc1)C(=O)CC(c1ccccc1)C2 (centres undefined)	-29%[46.1 µM]	·	-4%[7.34 µM]	?	-9%[7.34 µM]	17%
Cc1cc(Nc2ccccc2Cl)nc(-c2ccccc2O)n1	-18%[46.1 µM]	?	-19%	?	-15%	-25%
CCN(CCNC(=O)[C@H]1C=C(OC)C(=O)C[C@H](c2ccccc2)[C@@H]1C)C(C)=O	·	·	·	-18%[14.2 µM]	·	·
O=C(Nc1ccc(-c2cn3c(n2)SCC3)cc1)c1ccc2ccccc2n1	?	?	-16%	?	-11%	25µM*
O=C1NN(C(=O)Nc2ccc(Br)cc2)C(c2ccccc2)C1c1ccccc1 (centres undefined)	·	·	·	·	·	24%
Cc1ccc2ncccc2c1	·	4%	-5%	·	i	0%
CS(=O)(=O)c1ccc(Cl)c(NC(=O)CCl)c1	18µM*	?	?	?	?	25µM*
CN(C(=O)Cn1cc([N+](=O)[O-])ccc1=O)C1CCCCC1	9%	-14%	4%	1.3µM*	-12%	-18%
CSc1ccc(CN(C)C(C)C(=O)NCC2CCCCC2)cc1 (centres undefined)	16%[46.1 µM]	1%	-7%	11µM*	-21%	-6%
COCc1ccc(C(=O)NC2CCCc3c2cnn3-c2cc(C)cc(C)c2)s1 (centres undefined)	·	13µM*	3%[7.34 µM]	·	i[7.34 µM]	-19%
CC(C)(C)NCC(O)CON=C1c2ccccc2-c2ccccc21 (centres undefined)	·	25µM*	?	10µM*	?	?
COc1ccc(NS(=O)(=O)c2cccc(NC(=O)c3ccc(S(=O)(=O)N4CCCCCC4)cc3)c2)cc1	8.2µM*	?	?	3.5µM*	?	0%
O=C(C[n+]1ccccc1Cl)c1ccc(I)cc1	·	·	-13%	·	-19%	·
Brc1ccc(-c2noc(-c3ccccn3)n2)o1	?	-6%	-7%	?	-13%	-13%
COc1ccc(CNC(=O)C2CCCN(Cc3nc(-c4cccc(C)c4)oc3C)C2)cc1 (centres undefined)	?	?	·	?	·	25µM*
O=C(c1ccccc1C(F)(F)F)N1CCOc2c(cc(-c3nc4ccccc4s3)cc2OC2CCOC2)C1 (centres undefined)	·	·	?	·	i	0%
CC(=O)OC[C@H]1O[C@H](C#Cc2ccccc2Cl)C=C[C@H]1OC(C)=O	·	·	·	-1%[14.2 µM]	·	·
COc1ccccc1/C=N/Nc1nncc2ccccc12	-16%	8%	-13%	?	-18%	33%
COc1ccc(C2c3c(-c4ccccc4O)n[nH]c3C(=O)N2CCc2ccc(OC)c(OC)c2)cc1 (centres undefined)	5µM*	?	-30%	?	?	?
Cc1cc(C)c(C(=O)NC2CCCc3c2cnn3-c2cccc(C)c2C)o1 (centres undefined)	?	?	6%	?	-28%	-17%
Cc1ccc(-n2c(-c3ccccc3)c[n+]3c2CCc2ccccc2-3)c(C)c1	1µM*	?	?	?	?	2.8µM*
CCCCN(CC)Cc1ccc(CNC(=S)Nc2c(C)cc(C)cc2C)o1	14%[46.1 µM]	-12%	-4%	?	i	-13%
CCOC(=O)c1c(NC(=O)C2=C(C)NC(=S)NC2c2ccc(C)cc2)sc(C)c1C (centres undefined)	?	10µM*	-28%	?	-19%	-22%
